Most compounds without a hit are left out; they make up all but 1.6% or so of the library.
SIRT5 inh – sirtuin-5 (human) deacylase inhibition. hit rate 1.1% among 330,000. inhibition, % at 15 µM. Q9NXA8. AID 652115. Purified SirT5, succinyl-peptide AMC, trypsin-coupled fluorescence; in the data active = inhibition above about 15%; inconclusive = no clear call, values can overlap the other calls
Casp6 inh – inhibitors of human caspase-6. P55212. purified caspase-6, Z-VEID-R110 cleavage fluorescence. inhibition, % at 12.5 µM. hit rate 0.53% among 350,000. AID 686996;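 active = mean inhibition across replicates at least about 35%, with every replicate also reaching that limit, limit read from the data; inconclusive = only one of the two criteria met; inactive = neither criterion met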;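 also: 0% = median of neutral control wells and 100% = no fluorescence left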
SUMO HTRF inh – blocks human SUMOylation mediated by UBC9. HTRF SUMOylation assay, SAE1/SAE2 + UBC9, in vitro. inhibition, % at 35 µM. hit rate 0.36% among 290,000. AID 2006; in the data active = inhibition above about 50%, passing the limit was not always enough; inconclusive = no clear call, values can overlap the other calls
NSD2 inh – inhibitors of human histone methyltransferase NSD2 | NSD2 peptide methylation, AlphaScreen, 120 min | hit rate 0.54% among 310,000 | inhibition, % at 12.5 µM | O96028 | AID 743445; in the data active = inhibition above about 50%
Target sequence (O96028 whole entry, looked up): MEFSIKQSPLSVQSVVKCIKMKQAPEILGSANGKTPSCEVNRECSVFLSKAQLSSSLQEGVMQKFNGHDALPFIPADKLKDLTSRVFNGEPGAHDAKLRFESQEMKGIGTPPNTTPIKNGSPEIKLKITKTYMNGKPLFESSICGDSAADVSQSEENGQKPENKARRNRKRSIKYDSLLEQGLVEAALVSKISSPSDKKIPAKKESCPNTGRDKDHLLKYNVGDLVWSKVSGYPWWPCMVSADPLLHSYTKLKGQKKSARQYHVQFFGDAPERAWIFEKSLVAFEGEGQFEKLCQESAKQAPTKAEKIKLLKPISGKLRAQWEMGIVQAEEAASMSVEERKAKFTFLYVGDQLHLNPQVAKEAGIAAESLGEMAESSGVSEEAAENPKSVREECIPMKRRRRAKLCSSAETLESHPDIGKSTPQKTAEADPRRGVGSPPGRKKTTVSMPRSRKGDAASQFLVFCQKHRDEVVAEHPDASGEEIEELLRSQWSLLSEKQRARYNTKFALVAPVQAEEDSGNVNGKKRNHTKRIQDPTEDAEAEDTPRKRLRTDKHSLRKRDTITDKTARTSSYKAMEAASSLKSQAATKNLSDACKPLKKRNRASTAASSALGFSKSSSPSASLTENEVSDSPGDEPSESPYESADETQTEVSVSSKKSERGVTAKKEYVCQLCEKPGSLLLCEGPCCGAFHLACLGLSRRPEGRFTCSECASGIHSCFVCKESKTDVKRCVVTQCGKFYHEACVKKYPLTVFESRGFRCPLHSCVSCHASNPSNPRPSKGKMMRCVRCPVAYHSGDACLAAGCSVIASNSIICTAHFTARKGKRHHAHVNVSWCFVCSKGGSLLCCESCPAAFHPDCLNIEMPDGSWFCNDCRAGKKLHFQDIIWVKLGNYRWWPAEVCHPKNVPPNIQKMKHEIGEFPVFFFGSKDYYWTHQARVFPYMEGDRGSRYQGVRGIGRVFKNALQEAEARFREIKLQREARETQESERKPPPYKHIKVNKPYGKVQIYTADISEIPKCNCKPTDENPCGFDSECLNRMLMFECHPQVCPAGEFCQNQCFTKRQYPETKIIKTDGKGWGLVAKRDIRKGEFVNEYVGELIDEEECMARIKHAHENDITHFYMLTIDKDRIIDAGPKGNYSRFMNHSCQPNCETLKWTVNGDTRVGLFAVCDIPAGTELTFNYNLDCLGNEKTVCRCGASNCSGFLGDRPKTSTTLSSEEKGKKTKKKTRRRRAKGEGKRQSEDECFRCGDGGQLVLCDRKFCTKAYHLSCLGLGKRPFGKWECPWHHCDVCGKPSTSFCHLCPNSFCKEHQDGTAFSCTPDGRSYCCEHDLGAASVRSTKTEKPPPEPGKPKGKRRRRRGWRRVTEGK
An asterisk follows results filed as active; ? = inconclusive; / = no result given.

SMILES	SIRT5 inh	Casp6 inh	SUMO HTRF inh	NSD2 inh
C[C@H]1CN([C@@H](C)CO)C(=O)c2cccc(NC(=O)Nc3ccc(C(F)(F)F)cc3)c2O[C@H]1CN(C)S(=O)(=O)c1ccc(F)cc1	16*	1	/	/
COc1cccc(S(=O)(=O)N(C)C[C@@H]2Oc3cc(C4=CCCCC4)ccc3S(=O)(=O)N([C@@H](C)CO)C[C@H]2C)c1	22*	0	/	/
CC(=O)Nc1ccc(S(=O)(=O)NC2CC(=O)N(c3cccc(F)c3)C2)cc1 (stereo unspecified)	-2	-2	/	0
COc1ccc(-c2nnc(SCC(=O)c3ccc[nH]3)o2)cc1	/	/	-16	-1
C[C@@H]1CN([C@H](C)CO)C(=O)c2c(c3ccccc3n2C)-c2ccccc2CO[C@@H]1CN(C)Cc1cccc2c1OCCCO2	20*	2	/	/
Cc1ccc2nc(Nc3nc(-c4ccccc4)cc(=O)[nH]3)nc(C)c2c1	/	/	-17	-2
O=C(C[C@H]1C=C[C@@H](NC(=O)Nc2ccc3c(c2)OCO3)[C@H](CO)O1)NCc1ccc(Cl)cc1	4	0	/	/
C[C@H]1CN([C@@H](C)CO)S(=O)(=O)c2ccc(/C=C/c3ccccc3)cc2O[C@@H]1CN(C)C(=O)Nc1ccc(F)cc1	28*	0	/	/
CO[C@H]1CN(C)C(=O)c2ccc(NC(=O)c3ccccc3F)cc2OC[C@H](C)N(CC2CC2)C[C@@H]1C	1	0	/	/
C[C@@H]1CN([C@@H](C)CO)C(=O)c2cc(NS(=O)(=O)c3cn(C)cn3)ccc2O[C@@H]1CN(C)CC1CCCCC1	2	-3	/	/
C[C@H](CO)N1C[C@H](C)[C@H](CN(C)Cc2ccc(C(F)(F)F)cc2)OCCCC[C@H](C)Oc2ccc(NS(=O)(=O)c3cccs3)cc2C1=O	13	2	/	/
C[C@H](CO)N1C[C@H](C)[C@@H](CN(C)C(=O)Cc2ccccc2)Oc2cc(C3=CCCCC3)ccc2S1(=O)=O	11	-3	/	/
Cc1cc2c(Nc3ccccc3)ncnc2s1	16*	-5	8	-3
COc1ccccc1/C=C1\SC(=S)N(CCC(=O)Nc2ccc(C(=O)O)c(O)c2)C1=O	46*	41*	9	30
COc1ccc(S(=O)(=O)Nc2ccc3c(c2)C(=O)N([C@@H](C)CO)C[C@H](C)[C@@H](CN(C)S(=O)(=O)c2ccccc2)OCCCC[C@@H](C)O3)cc1	21*	/	/	/
CC/C(CC(=O)C(F)(F)F)=N\NC(=O)/C(C#N)=C/N(C)C	18*	1	9	1
COc1cc(C(=O)NCCCc2nc3ccccc3n2Cc2cc(C)ccc2C)cc(OC)c1OC	19*	1	-1	/
CC1=NN(c2ccc(C)c(C)c2)C(=O)/C1=C\C=C\c1ccc([N+](=O)[O-])o1	-1	47*	38	3
CC1=C(SCc2ccccc2)C(=O)c2ccccc2C1=O	3	64*	/	22
COc1ccc(NC(=O)Nc2ccc3c(c2)C(=O)N([C@H](C)CO)C[C@H](C)[C@H](CN(C)S(=O)(=O)c2ccc(F)cc2)OCCCC[C@@H](C)O3)cc1	1	1	/	/
COc1cccc(S(=O)(=O)N(C)C[C@@H]2Oc3cc(C#CCC(C)C)ccc3S(=O)(=O)N([C@H](C)CO)C[C@H]2C)c1	9	-1	/	/
COc1ccc(S(=O)(=O)N(C)C[C@H]2Oc3ccc(NC(=O)NC4CCCCC4)cc3C(=O)N([C@@H](C)CO)C[C@H]2C)cc1	1	-2	/	/
C[C@@H]1CN([C@@H](C)CO)C(=O)c2cc(-c3cccc(F)c3)cnc2O[C@H]1CN(C)C(=O)Nc1cc(F)ccc1F	23*	-1	/	/
OC(COc1ccc(Br)cc1)CN1CCC(Cc2ccccc2)CC1 (stereo unspecified)	30*	-1	4	1
COC(=O)C1CN(C(=O)COc2ccc(C)cc2)c2ccccc2O1 (stereo unspecified)	35*	-1	12	0
SMILES	SIRT5 inh	Casp6 inh	SUMO HTRF inh	NSD2 inh
O=C(O)CCCNC(=O)/C=C/c1ccco1	0	60*	21	24
O=C1C=C(Nc2cccc3cccnc23)c2ccccc2C1=O	3	29	33	104*
CN(Cc1ccccc1)C(=O)c1[nH]cnc1C(=O)Nc1ccc(Br)cc1F	18*	0	/	/
CC(=O)c1ccccc1NS(=O)(=O)c1cccc2nsnc12	-2	56*	6	2
C=C(C)C(=O)N1CC2(CC(c3cccc(NC(=O)CCCCC)c3)=NO2)C[C@H]1C(N)=O (stereo partly specified)	23*	8	-3	/
O=C(C[C@H]1CC[C@H]2[C@@H](COC[C@@H](O)CN2C(=O)c2ccccc2)O1)N1CCc2ccccc2C1	-2	1	/	/
Cc1cc(C(=O)Nc2cccc3c2O[C@H](CN(C)S(=O)(=O)c2c(C)noc2C)[C@H](C)CN([C@@H](C)CO)C3=O)n(C)n1	-1	1	/	/
Cc1ccc(NC(=O)CSc2sc3c(O)cc(=O)[nH]c3c2C#N)c(F)c1	/	29	9	/
O=C(O)CSc1cc(C(=O)c2ccccc2O)cn2c(=O)c3c4c(sc3nc12)CCCC4	37*	18	50*	-1
CC1=C(C)CC(C(=O)NC2CCCC2)C(C(=O)O)C1 (stereo unspecified)	-1	-1	9	0
CO[C@@H]1CN(C)C(=O)c2ccc(NC(=O)C3CC3)cc2OC[C@H](C)NC[C@H]1C	-3	1	/	/
Nc1c(C(=O)Nc2ccccc2F)sc2nc(-c3cccnc3)ccc12	-1	2	2	-3
O=C(NCc1ccncc1)c1ccc(OCc2ccccc2)cc1	/	36*	/	-1
O=C(COC(=O)c1ccc([N+](=O)[O-])o1)Nc1ccc(F)cc1	-3	55*	/	0
Cn1c(N=Nc2ccccc2)nc2ccccc21	6	39*	11	8
Cc1ccc(NC(=O)Cn2c(=O)oc3cc(S(=O)(=O)N4CCC(C)CC4)ccc32)cc1C	2	2	50*	/
CN(C)Cc1cn(CC[C@H]2CC[C@H](NS(=O)(=O)c3ccccc3)[C@H](CO)O2)nn1	33*	3	/	/
C[C@@H]1CN([C@H](C)CO)C(=O)c2cc(/C=C/c3ccccc3)cnc2O[C@@H]1CN(C)C(=O)C1CCC1	-16	1	/	/
COc1ccc(NC(=O)CC2C(=O)N(Cc3ccco3)C(=S)N2C(C)C)cc1 (stereo unspecified)	-1	7	2	1
CCC(C)(C)NC(=O)CN(C(=O)CNS(=O)(=O)c1ccc(F)cc1)c1ccc2c(c1)OCCO2	-1	47*	-9	/
CC(NC(=O)CCC(=O)Nc1ccccc1O)c1ccccc1 (stereo unspecified)	13	0	/	-1
COc1ccc(NC(=O)N(C)C[C@H]2Oc3cc(C#CCC(C)C)ccc3S(=O)(=O)N([C@H](C)CO)C[C@H]2C)cc1	25*	2	/	/

High-throughput results from PubChem BioAssay.
